According to the supplement of paper PMC3545927:
This is one part of the list. How many sequences the whole screen found active is unknown.

B1: FS-2895 (peptide)
chain: CARCARSSFTAGNASASA
B2: HC409 (peptide)
chain: CAVPAKSVCGAGNASASA
B3: HC450 (peptide)
chain: CALHCPTDCFAGNASASA
B4: HC1608 (peptide)
chain: CAHSYSPGEIAGNASASA
B5: HC382 (peptide)
chain: CAYHHKFNSSAGNASASA
B6: HC1654 (peptide)
chain: CAARPRWIWFAGNASASA
B7: FS-1308 (peptide)
chain: CAARNRQKRFAGNASASA
B8: FS-1590 (peptide)
chain: CAGPGREDRFAGNASASA
B9: FS-306 (peptide)
chain: CATVGRVKRFAGNASASA
B10: HC957 (peptide)
chain: CAVCARAQAPAGNASASA
B11: HC1437 (peptide)
chain: CAPIDTTIMAAGNASASA
B12: HC1690 (peptide)
chain: CAMVECSQHLAGNASASA
B13: HC2115 (peptide)
chain: CAHDVVCCSMAGNASASA
B14: HC2014 (peptide)
chain: CAVKCCSMSYAGNASASA
B15: HC372 (peptide)
chain: CANSTALNCNAGNASASA
B16: HC1570 (peptide)
chain: CATARHTPVNAGNASASA
B17: HC289 (peptide)
chain: CAQLRRHIDLAGNASASA
B18: FS-284 (peptide)
chain: CAQLRRLKRNAGNASASA
B19: HC255 (peptide)
chain: CAASAYQVRNAGNASASA
B20: FS-1249 (peptide)
chain: CAQLRRYPRNAGNASASA
B21: FS-1372 (peptide)
chain: CALSFRLKRNAGNASASA
B22: HC1561 (peptide)
chain: CAVYYLTRDPAGNASASA
B23: HC1232 (peptide)
chain: CAEEVSFRVGAGNASASA
B24: HC2158 (peptide)
chain: CATVVTSTWVAGNASASA
B25: HC1430 (peptide)
chain: CAINSVWKDLAGNASASA
B26: FS-586 (peptide)
chain: CAFCCRKKRRAGNASASA
B27: FS-249 (peptide)
chain: CAHSERKKRRAGNASASA
B28: HC1297 (peptide)
chain: CAEILRKSRRAGNASASA
B29: HC339 (peptide)
chain: CAAGIAYFSMAGNASASA
B30: FS-124 (peptide)
chain: CAGGSRWRRSAGNASASA
B31: FS-139 (peptide)
chain: CAQGNRWRRSAGNASASA
B32: HC806 (peptide)
chain: CAITYSTYGKAGNASASA
B33: FS-644 (peptide)
chain: CAAVPRLRRDAGNASASA
B34: FS-753 (peptide)
chain: CACVPRMRRPAGNASASA
B35: FS-395 (peptide)
chain: CAAGQRLRRDAGNASASA
B36: FS-11 (peptide)
chain: CAAVGRAGRDAGNASASA
B37: HC2116 (peptide)
chain: CAGDVVCCSMAGNASASA
B38: HC81 (peptide)
chain: CAVVCASMSYAGNASASA
B39: FS-26 (peptide)
chain: CAGGPRKRRAAGNASASA
B40: FS-47 (peptide)
chain: CAKSYRKRRAAGNASASA
B41: FS-381 (peptide)
chain: CASQRRKRRAAGNASASA
B42: FS-1178 (peptide)
chain: CAVLVRKRRAAGNASASA
B43: HC346 (peptide)
chain: CAVLVVLLLFAGNASASA
B44: HC991 (peptide)
chain: CAVLVGGVLAAGNASASA
B45: HC231 (peptide)
chain: CAGAPLGGAAAGNASASA

Target: furin, P09958
Sequence (P09958 whole entry): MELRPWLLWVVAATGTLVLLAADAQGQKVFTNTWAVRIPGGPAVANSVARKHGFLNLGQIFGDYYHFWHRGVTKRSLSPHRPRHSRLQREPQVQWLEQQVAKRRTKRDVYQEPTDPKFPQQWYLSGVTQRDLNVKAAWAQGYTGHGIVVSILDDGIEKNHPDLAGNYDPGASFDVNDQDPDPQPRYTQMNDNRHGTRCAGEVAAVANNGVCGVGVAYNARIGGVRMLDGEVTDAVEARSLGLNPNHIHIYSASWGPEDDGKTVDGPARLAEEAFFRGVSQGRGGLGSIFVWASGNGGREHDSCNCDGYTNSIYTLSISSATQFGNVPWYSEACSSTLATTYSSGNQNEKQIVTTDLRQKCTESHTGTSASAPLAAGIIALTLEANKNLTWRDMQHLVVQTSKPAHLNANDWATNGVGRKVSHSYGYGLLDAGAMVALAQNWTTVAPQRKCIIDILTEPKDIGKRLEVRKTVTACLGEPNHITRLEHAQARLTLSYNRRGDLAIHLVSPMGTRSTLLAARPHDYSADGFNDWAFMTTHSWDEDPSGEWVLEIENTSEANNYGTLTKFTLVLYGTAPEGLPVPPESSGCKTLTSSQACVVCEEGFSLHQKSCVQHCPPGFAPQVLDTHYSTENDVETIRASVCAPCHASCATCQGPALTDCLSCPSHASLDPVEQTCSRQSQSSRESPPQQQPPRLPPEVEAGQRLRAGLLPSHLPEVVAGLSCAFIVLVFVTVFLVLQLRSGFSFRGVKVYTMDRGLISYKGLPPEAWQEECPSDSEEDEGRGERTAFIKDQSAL
Test: furin cleavage Z-score vs untreated control; higher = more cleavage, active = 3.5 or more, inactive = 1 or less, 8 variable residues between constant flanks
How it was run: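 Reactions of 0.01 ml ran for 7.5, 15 or 30 min in 50 mM HEPES pH 7.5 with CaCl2 and NaCl, at 1:10 enzyme:substrate. In them, purified furin acted on bead-held 8-mer peptides fused to a cDNA oligonucleotide. The cleavage Z-score was obtained by lowess-adjusting log sequencing counts of released DNA against furin-free reactions and scaling by median absolute deviation.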

Sequence	furin cleavage Z-score (7.5 min)	furin cleavage Z-score (15 min)	furin cleavage Z-score (30 min)
B1	-1.39 (inactive)	-0.507 (inactive)	-0.615 (inactive)
B2	-1.6 (inactive)	0.783 (inactive)	-0.986 (inactive)
B3	0.987 (inactive)	-0.346 (inactive)	0.0192 (inactive)
B4	-0.391 (inactive)	-1.22 (inactive)	-0.845 (inactive)
B5	-0.863 (inactive)	-0.739 (inactive)	-0.583 (inactive)
B6	0.126 (inactive)	1.51	1.36
B7	9.16 (active)	10.4 (active)	8.81 (active)
B8	0.0501 (inactive)	-0.782 (inactive)	0.43 (inactive)
B9	9.9 (active)	9.6 (active)	9.08 (active)
B10	-0.611 (inactive)	-0.626 (inactive)	0.901 (inactive)
B11	-1.63 (inactive)	0.33 (inactive)	-1.75 (inactive)
B12	1.97	0.64 (inactive)	0.696 (inactive)
B13	-0.409 (inactive)	-0.66 (inactive)	0.0366 (inactive)
B14	-0.221 (inactive)	0.288 (inactive)	-1.16 (inactive)
B15	1.61	1.23	0.944 (inactive)
B16	-0.556 (inactive)	-0.38 (inactive)	-0.627 (inactive)
B17	-1.12 (inactive)	0.114 (inactive)	0.176 (inactive)
B18	13 (active)	12.1 (active)	9.76 (active)
B19	2.82	-0.339 (inactive)	0.446 (inactive)
B20	10 (active)	10.4 (active)	8.2 (active)
B21	12.3 (active)	11.1 (active)	9.61 (active)
B22	-0.916 (inactive)	-0.905 (inactive)	-0.163 (inactive)
B23	0.0764 (inactive)	1.08	-0.114 (inactive)

Sequence	furin cleavage Z-score (7.5 min)	furin cleavage Z-score (15 min)	furin cleavage Z-score (30 min)
B24	0.721 (inactive)	0.128 (inactive)	0.308 (inactive)
B25	0.0949 (inactive)	0.0646 (inactive)	0.992 (inactive)
B26	3.8 (active)	4.73 (active)	5.93 (active)
B27	8.63 (active)	10.6 (active)	10.2 (active)
B28	-0.468 (inactive)	1.48	-0.599 (inactive)
B29	-0.0596 (inactive)	0.534 (inactive)	-0.966 (inactive)
B30	6.79 (active)	5.09 (active)	5.21 (active)
B31	14.1 (active)	13 (active)	9.79 (active)
B32	0.0361 (inactive)	-1.76 (inactive)	1.03
B33	11.8 (active)	12.1 (active)	8.75 (active)
B34	0.288 (inactive)	-2.19 (inactive)	0.777 (inactive)
B35	12 (active)	10.2 (active)	8.42 (active)
B36	0.567 (inactive)	1.42	0.637 (inactive)
B37	0.0391 (inactive)	-0.825 (inactive)	-0.011 (inactive)
B38	0.42 (inactive)	1.25	-0.0546 (inactive)
B39	5.06 (active)	5.01 (active)	3.88 (active)
B40	9.96 (active)	10.6 (active)	7.5 (active)
B41	6.33 (active)	6.94 (active)	4.52 (active)
B42	12 (active)	12.9 (active)	8.97 (active)
B43	-1.01 (inactive)	-0.224 (inactive)	-0.108 (inactive)
B44	-0.269 (inactive)	-2.26 (inactive)	-1.24 (inactive)
B45	-0.433 (inactive)	-0.224 (inactive)	-0.596 (inactive)
